The record followed here is PubChem BioAssay AID652104 (National Center for Advancing Translational Sciences (NCATS), 2013).

Out of some 410,000 compounds screened, about 7,200 (1.8%) were called active. Inconclusive results (about 7%) are left out. The sample as a whole holds a higher share of actives than the screen did. A number with no mark means an inactive call. Calls follow the shape of the dose curve; as a rule, active = well fitted activation curve with a large enough effect; inconclusive = small, poorly fitted or top-dose-only effect, or another doubt; inactive = no such curve, though single readings can be large or run the other way.
Potency is read from the fitted curve at half-maximal effect.

A short description of this test: qHTS of TDP-43 Inhibitors. Also: nearly all actives have a fitted effect of over 50% in size. As to growth rescue (activation): % of control where 0% means no effect. The following applies: TDP-43 expressing yeast growth rescue, BacTiter-Glo, 24 h; series mostly up to 46.1 µM; growth rescue (activation): at the top concentration. From the text:
The goal of this project is to identify new chemical probes capable of reversing the toxicity associated with TDP-43 which is associated with frontotemporal lobar degeneration and amyotrophic lateral sclerosis. These compounds will provide a complementary approach to deciphering the tangled mechanisms of toxicity and protection that we have uncovered through genome-wide genetic screens and are beginning to uncover in a large-scale proteomics analysis with mass spectroscopy.
To this end, a miniaturized assay was developed to be screened against the Molecular Libraries Small Molecule Repository (MLSMR) to discover TDP-43 inhibitors. Please note that in the set-up this yeast-based assay compounds that inhibit as TDP-43, have a read-out as activators.
NIH Chemical Genomics Center [NCGC]
NIH Molecular Libraries Probe Centers Network [MLPCN]
Assay Submitter (PI): Susan Lindquist, Whitehead Institute/MIT
Dispense 2.5 microL yeast galactose medium per 1536-well plate, pin compound, dispense 2.5 microL TDP-43 expressing yeast in galactose medium at OD600=0.02 (pregrown in raffinose medium to mid-log phase) per well, incubate for 24 hr at 30 deg C, and cell growth will be measured using 5 microL of Bactiter/Glo reagent to entire plate and read using Luminescence Protocol in ViewLux.
A general note: qHTS replaces the single test concentration by a dilution series.
For the compound `CCOC(=O)[C@]12Cc3cc(OC)ccc3[C@H]1N(C(C)C)C(=O)c1ccccc12`, the “growth rescue (activation)” value is -64.3%.
As to `O=C(Nc1ccc(Cl)cc1C(=O)c1ccccc1)c1cc(Cl)cc(Cl)c1`, the “growth rescue (activation)” value was -4.61%.
`Cc1ccc([C@H]2C[C@H](O)[C@@H](n3cc(COC(=O)c4ccccc4)nn3)CN2C(=O)C2CCCCC2)cc1`: the “growth rescue (activation)” value is 11.7%.
In the case of `CC(C)Oc1ccc(NC(=O)c2cc3ccccc3o2)cc1`, the “growth rescue (activation)” value was -11.1%.
Take `c1cc2c(cc1[C@H]1OC[C@H]3[C@@H]1CO[C@@H]3c1ccc3c(c1)OCO3)OCO2`: the Potency was 11.2 µM (active).
Take `Cc1cc(=O)oc2c(C)c(OCC(=O)N3CCN(Cc4ccc5c(c4)OCO5)CC3)ccc12`: the “growth rescue (activation)” value was -20.2%.
Take `C[C@]12CCC3C(CC[C@H]4[C@H](O)[C@H](O)CC[C@]34C)C1CCC2=O` (stereo not given in full): the “growth rescue (activation)” value is 9.92%.
Consider `c1cc2c(cc1CCNC1CCCCCC1)OCO2`, for which the “growth rescue (activation)” value was 3.13%.
On the same count and under the same terms, next, `Cc1ccc(-n2c(C)cc(/C=C3\C(=O)NC(=O)N(C)C3=O)c2C)cc1C`: 15.2%.
As for `Cc1cccc(Cn2cccc(C(=O)Nc3ccc4c(c3)OCCO4)c2=O)c1`, the “growth rescue (activation)” value is 17%.
Turning to `Nc1ccc(Cc2ccc(N)c(Cl)c2)cc1Cl`, the Potency was 12.6 µM (active).
For the compound `COc1ccc(-n2nnnc2C(c2cccc3ccccc23)N2CCC(n3c(=O)[nH]c4ccccc43)CC2)cc1` (stereo not given), the “growth rescue (activation)” value was 19.2%.
Take `Cc1cc(N2C(=O)C3CCCN3C2c2ccc(Cl)c(Cl)c2)no1` (stereo not given): the “growth rescue (activation)” value is 16.4%.
Same read-out and setting: the result for `COC(=O)C1=C(c2ccc(F)cc2OCc2ccccc2)C[C@@H]2CC[C@H]1N2C(=O)NCc1ccc2[nH]ccc2c1` reads 4.65%; that for `Cc1ccc([C@H]2C[C@H](O)[C@@H](n3cc(COC(=O)c4ccccc4)nn3)CN2CC2CCCCC2)cc1`, 0%; that for `Cc1nn(-c2ccccc2)c(C)c1NC(=O)COC(=O)Cc1ccccc1`, 5.52%.
In the case of `N#Cc1ccc(Cn2cc(C(=O)c3ccco3)c3ccccc32)cc1`, the Potency is 17.8 µM (active).
For the compound `O=c1c2ccccc2nc(-c2ccc(Cl)cc2Cl)n1-c1ccncc1`, the “growth rescue (activation)” value was 3.25%.
As to `O=c1c2ccccc2nc(CBr)n1-c1ccc(Cl)cc1`, the “growth rescue (activation)” value was -19.6%.
As to `C[N+]1(C)CCOC(O)(c2ccc(-c3ccc(C4(O)C[N+](C)(C)CCO4)cc3)cc2)C1` (stereo not given), the Potency is 5.01 µM (active).
Consider `C[C@@H]1C[C@@H]2O[C@H]2/C=C\C=C\C(=O)Cc2c(Cl)c(O)cc(O)c2C(=O)O1`, for which the Potency is 11.2 µM (active).
Consider `COc1ccc(-c2nn(CCC#N)cc2C(=O)Nc2ccc(C(C)=O)cc2)cc1`, for which the “growth rescue (activation)” value is 0%.
On to `CN(C(=O)c1cccc(NC(=O)Cc2cccc([N+](=O)[O-])c2)c1)C1CCCCC1`, for which the “growth rescue (activation)” value is -14.5%.
Turning to `CC1CNCCN1c1ccc(Cl)cc1` (stereo not given), the “growth rescue (activation)” value was -10.5%.
On to `CCOc1ccc(S(=O)(=O)NCc2ccc3c(c2)OCO3)cc1C`, for which the Potency was 12.6 µM (active).
With `CCOC(=O)C1CN(C)CCC1=O` (stereo not given), the “growth rescue (activation)” value is 5.32%.
As to `O=C1/C(=C\c2ccc3c(c2)OCO3)N2CCC1CC2`, the “growth rescue (activation)” value was -14.1%.
Turning to `CCOC(=O)c1c(-c2ccccc2)oc2ccc(OC(=O)N(C)C)cc12`, the “growth rescue (activation)” value is 7.35%.
In the case of `O=C(NC1CCCCC1)N1Cc2cc(N3CCCCC3)ccc2-n2nncc2C1`, the “growth rescue (activation)” value is 8.16%.
For the compound `O=C(CCC(=O)N1C[C@H]2C[C@@H](C1)c1cccc(=O)n1C2)NCc1ccccc1C(F)(F)F`, the “growth rescue (activation)” value is 17.2%.
Take `ClC(Cl)(Cl)c1ccccc1`: the “growth rescue (activation)” value was 20.2%.
In the case of `COc1ccc(CNCCc2ccc3c(c2)OCO3)c(OC)c1OC`, the “growth rescue (activation)” value was 0.202%.
With `COC(=O)C1=C(c2ccccc2OCc2ccccc2)C[C@@H]2CC[C@H]1N2C(=O)NCc1ccc(OC)cc1`, the Potency is 35.5 µM (active).
With `Cc1ccc(NC(=O)N(Cc2ccc3c(c2)OCO3)C2CCN(Cc3ccccc3)CC2)cc1F`, the “growth rescue (activation)” value is 0.85%.
For the compound `NC(=O)Cn1cc(C(=O)c2ccccc2F)c2ccccc21`, the “growth rescue (activation)” value is 15.2%.
On to `c1ccc(-c2nnc(SCc3nc4ccccc4[nH]3)o2)cc1`, for which the Potency is 12.6 µM (active).
Turning to `Cc1ccnc(-n2c(C)cc(/C=C3\C(=O)NC(=S)N(C)C3=O)c2C)c1`, the Potency was 35.5 µM (active).
Take `CC(C)N(CC#CCC1(O)c2ccccc2-c2ccccc21)C(C)C`: the “growth rescue (activation)” value is -17.2%.
`O=c1[nH]c2ccccc2n1C1CCN(C(c2ccccc2)c2nnnn2Cc2ccccc2)CC1` (stereo not given): the “growth rescue (activation)” value was 0%.
On to `CC12CCC3C(CCC4CC(=O)CCC43C)C1CC(=NO)C2=O` (stereo not given), for which the Potency is 15.8 µM (active).
For `COC(=O)C1=C(c2ccc(F)cc2F)C[C@@H]2CC[C@H]1N2C(=O)NC1CC1`, the “growth rescue (activation)” value is 13.1%.
In the case of `CCOC(=O)c1cccc(C2=C(CNC(=O)c3ccncc3)[C@H]3CC[C@@H](C2)N3Cc2ccccc2)c1`, the “growth rescue (activation)” value is 16.2%.
For `Cn1c(C(=O)N2CCC(C(=O)N3CCC4(CC3)OCCO4)CC2)cc2sccc21`, the “growth rescue (activation)” value was -14.1%.
On to `Cc1nc2ccccc2c(=O)n1-c1ccc(Cl)cc1Cl`, for which the Potency is 15.8 µM (active).
For the compound `O=C(Cc1ccc(Cl)cc1)NCCN1CCN(C(=O)Cc2ccc(Cl)cc2)CC1`, the “growth rescue (activation)” value was -16.1%.
The same measure, in the same setting: next, `COc1cccc(C(c2nnnn2-c2ccc3c(c2)OCCO3)N2CCC3(CC2)C(=O)NCN3c2ccccc2)c1OC` (stereo not given): 27.4%.
Consider `c1cc2c(c(NC3=NCCCS3)c1)CCCC2`, for which the “growth rescue (activation)” value is 5.1%.
For the compound `Oc1cc2c(cc1CN1CCN(c3ccccc3)CC1)OCO2`, the “growth rescue (activation)” value is -5.52%.
Consider `COC(=O)C1=C(c2ccc(F)cc2OCc2ccccc2)C[C@@H]2CC[C@H]1N2C(=O)NCc1ccc(OC)c(OC)c1`, for which the “growth rescue (activation)” value is 19.4%.
Consider `O=c1[nH]c2ccccc2n1C1CCN(C(c2ccnc3ccccc23)c2nnnn2Cc2ccccc2)CC1` (stereo not given), for which the “growth rescue (activation)” value is 10.3%.
For the compound `Cc1cc(C=C2C(=O)NC(=O)NC2=O)c(C)n1-c1ccncc1`, the “growth rescue (activation)” value was 0%.
In the case of `Cc1ccc(-c2nc3ccccc3c(=O)n2-c2ccc(Br)cn2)cc1`, the “growth rescue (activation)” value is 3.11%.
As for `c1ccc(CC2CCCCN2)cc1` (stereo not given), the “growth rescue (activation)” value was 1.64%.
Still for that read-out and setting: next, `O=C(C1CCN(S(=O)(=O)c2ccc(Br)s2)CC1)N1CCN(c2ccccc2)CC1`: 0%; `CNCC[C@H](Oc1ccc(C(F)(F)F)cc1)c1ccccc1`: 13.1%.
